Hits are enriched below; roughly 3.3% of the tested compounds scored in any of these assays.
NOD2-RIPK2 inh: inhibitors of human NOD2-RIPK2 interaction; O43353; CHO BLA complementation NOD2-RIPK2, CCF4 ratio; inhibition, % at 4.98 µM; actives 0.38% (n = 360,000); in the data active = inhibition above about 21%;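 also: 0% = vehicle only and 100% = reference blocker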
ABHD5-PLIN5 inh: inhibitors of human ABHD5-perilipin-5 interaction. Split G. princeps luciferase complementation, luminescence, 4 h. inhibition, % at 4 µM. actives 0.78% (n = 360,000);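 active = inhibition above the mean inhibition across every tested compound plus 3 SD, cut at about 22% in these data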;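 also: 0% = DMSO only wells and the 100% control is not disclosed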
Target sequence (Q00G26 whole entry, looked up): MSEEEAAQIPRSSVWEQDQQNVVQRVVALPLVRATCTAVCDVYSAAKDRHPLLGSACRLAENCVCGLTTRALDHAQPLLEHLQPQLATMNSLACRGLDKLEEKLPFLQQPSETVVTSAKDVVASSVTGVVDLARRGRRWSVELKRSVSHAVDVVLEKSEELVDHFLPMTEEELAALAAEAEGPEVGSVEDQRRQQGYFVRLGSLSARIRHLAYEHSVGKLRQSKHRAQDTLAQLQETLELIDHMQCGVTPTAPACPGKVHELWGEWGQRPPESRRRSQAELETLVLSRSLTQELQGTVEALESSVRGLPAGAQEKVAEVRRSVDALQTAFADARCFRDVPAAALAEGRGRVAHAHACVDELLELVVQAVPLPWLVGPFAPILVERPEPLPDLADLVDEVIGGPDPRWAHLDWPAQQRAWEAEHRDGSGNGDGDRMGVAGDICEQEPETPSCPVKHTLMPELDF
Target sequence (Q8WTS1 whole entry, looked up): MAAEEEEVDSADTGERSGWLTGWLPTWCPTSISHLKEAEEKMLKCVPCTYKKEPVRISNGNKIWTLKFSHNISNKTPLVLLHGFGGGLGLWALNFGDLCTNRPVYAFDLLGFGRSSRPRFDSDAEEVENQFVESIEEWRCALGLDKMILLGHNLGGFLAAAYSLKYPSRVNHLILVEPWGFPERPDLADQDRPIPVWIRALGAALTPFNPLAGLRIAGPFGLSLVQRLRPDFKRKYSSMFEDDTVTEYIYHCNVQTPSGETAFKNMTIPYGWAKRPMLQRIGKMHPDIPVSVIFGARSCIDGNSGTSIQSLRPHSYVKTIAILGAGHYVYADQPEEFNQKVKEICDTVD
TLR9-MyD88 block: inhibitors of human TLR9-MyD88 binding | inhibition, % at 4.98 µM | Q9NR96+Q99836 | actives 0.21% (n = 340,000) | CHO BLA complementation TLR9-MyD88, CCF4 FRET ratio;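 active = inhibition above the mean over all tested compounds plus 3 SD, cut at about 21% in these data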;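 also: 0% = DMSO only wells and 100% = clavulanate BLA inhibitor control wells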
rCAG binder: molecules binding r(CAG) RNA repeats. r(CAG) RNA repeat, TO-PRO-1 dye displacement fluorescence. inhibition, % at 3 µM. actives 1.3% (n = 370,000);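 active = inhibition above the plate cutoff, the mean of all test compounds on that plate plus 3 SD, cut at about 35% in these data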;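 also: 0% = DMSO alone and 100% = 100 µM mitoxantrone as full dye displacement; higher means more dye released from RNA so lower well fluorescence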
PRMT1 FP inh: PRMT1 (human) inhibition, primary screen. Q99873. recombinant PRMT1, activity-based probe fluorescence polarization. inhibition, % at 2.79 µM. actives 1.3% (n = 370,000). AID 652257;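 active = inhibition above about 21% made by adding two undisclosed values, limit read from the data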
TLR4-MyD88 BLA: TLR4-MyD88 interaction inhibition in cells; HeLa CL3-4 TLR4/MyD88 BLA complementation, FRET ratio; inhibition, % at 8.4 µM; actives 0.18% (n = 200,000); in the data active = inhibition above about 25%;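 also: 0% = vehicle and 100% = reference inhibitor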
rCAG bind conf: r(CAG) RNA repeat binding, confirmation; TO-PRO-1 dye displacement fluorescence; shares compounds with rCAG binder; inhibition, % at 3 µM; AID 652065; actives 70% (n = 4,300);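 active = inhibition above a per-plate cutoff, the mean inhibition of sample wells plus 3 SD, cut at about 35% in these data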;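 also: loss of TO-PRO-1 fluorescence as compound displaces dye from 1x1 AA loop RNA; 0% = DMSO only wells and 100% = 100 µM mitoxantrone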
DNA CAG counter: counter-screen for rCAG RNA binders: DNA CAG dye complex inhibitors; actives 94% (n = 4,300); shares compounds with rCAG binder; inhibition, % at 3 µM; d(CAG) DNA oligo TO-PRO-1 dye displacement, fluorescence;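 active = inhibition above its plate's cutoff, the mean test-well inhibition plus 3 SD, cut at about 4.8% in these data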;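 also: 0% = DNA dye mix with DMSO and 100% = 100 µM mitoxantrone; hits displace the dye from DNA and so lower well fluorescence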
dCAG dye DR: counter-screen for rCAG binders: inhibitors of DNA CAG TO-PRO-1 complex | shares compounds with rCAG binder | IC50, µM | DNA CAG/GTC duplex TO-PRO-1 dye displacement fluorescence | actives 20% (n = 250) | AID 686960; in the data active = IC50 below about 10 µM
Starred values were filed as active, the others as inactive; i = inactive; . = no result shown; ! = a repeat was not active.

SMILES | NOD2-RIPK2 inh | ABHD5-PLIN5 inh | TLR9-MyD88 block | rCAG binder | PRMT1 FP inh | TLR4-MyD88 BLA | rCAG bind conf | DNA CAG counter | others
CC1CCN(C(=O)C(=O)Nc2sc3c(c2C(N)=O)CC(C)(C)OC3)CC1 | 7 | -2 | -20 | -2 | -1 | . | . | .
COc1ccc(C2CC(=O)N3CN(c4ccccc4F)CSC3=C2C#N)cc1OC (stereo not given) | 2 | -17 | 3 | 12 | 19 | 1 | . | .
O=C(NC(=S)NNC(=O)c1ccccc1O)c1ccco1 | 1 | 3 | -10 | 2 | -1 | -7 | . | .
COc1ccccc1NS(=O)(=O)c1cccc(-n2c(O)c(C=Nc3ccccc3C(=O)O)c3ccccc3c2=O)c1 | -19 | 1 | -20 | 91* | 4 | . | 91* | 73*
CCOC(=O)C1=CCN(S(=O)(=O)c2ccccc2C)C1c1cccc(Cl)c1 (stereo not given) | -7 | 3 | . | -2 | -3 | . | . | .
COc1cc(NS(=O)(=O)c2ccc(NC(=O)COc3ccccc3Cl)cc2)nc(OC)n1 | . | . | . | 65* | 0 | 5 | 38* | 12*
CC1=NN(c2nc(-c3ccc(Cl)cc3)cs2)C(=O)C1 | 7 | -6 | 11 | 58* | -1 | -2 | 73* | 39*
O=S(=O)(CCSc1nc2ccccc2s1)c1nc2ccccc2s1 | 10 | 9 | -2 | 7 | 10 | 4 | . | .
O=C(CSc1nc2ccccc2c(=O)[nH]1)c1cccs1 | -4 | -6 | 5 | 4 | 4 | -2 | . | .
CSCC[C@H](NC(=O)[C@@H]1Cc2ccccc2CN1)C(=O)NC[C@H]1CC[C@H](C(=O)O)CC1 | -5 | 2 | -3 | 0 | -2 | . | . | .
Cc1cccn2c(=O)c3cc(C#N)c(=NC(=O)c4ccccc4)n(Cc4ccco4)c3nc12 | -11 | 46*! | -9 | 36* | 24* | . | 27 | 11*
NC(Cc1ccc(C(F)(F)F)cc1)c1csc(Nc2ccc(S(N)(=O)=O)cc2)n1 (stereo not given) | 7 | 12 | . | 13 | 2 | . | . | .
CC12CCC(C/C1=N\N=C1\NC(=O)/C(=C\c3cccc(Br)c3)S1)C2(C)C (stereo not given) | -3 | -13 | -5 | 50* | -1 | -16 | 60* | 28*
Cc1nnc(N2C(=O)C(O)=C(C(=O)c3ccco3)C2c2ccc(C(C)(C)C)cc2)s1 (stereo not given) | 3 | -3 | 0 | 28 | 13 | -1 | . | .
CC(Oc1cccnc1[N+](=O)[O-])C(=O)Nc1cccc(Cl)c1 (stereo not given) | 1 | 2 | -6 | 0 | 0 | . | . | .
O=C(O)c1ccc(-n2c(=O)c3ccccc3c3ccccc3c2=O)cc1 | 1 | 2 | -5 | 2 | 2 | 1 | . | .
CC(C)C(N)c1csc(NC(=O)Nc2cccc(C(F)(F)F)c2)n1 (stereo not given) | 11 | -2 | . | 42* | -5 | . | 45* | 4 | dCAG dye DR=>30
CC(C)(C)OC(=O)N1CCC(c2cc(=O)n3[nH]cc(C(=O)NC4CCCC4)c3n2)CC1 | 1 | 9 | 0 | 55* | -3 | -10 | 48* | 13*
CC1(C(=O)NS(=O)(=O)c2ccc(F)cc2F)CCN1C(=O)c1ccccc1CCc1ccccc1 (stereo not given) | -7 | 0 | . | 51* | 1 | . | 43* | 10*
CCCc1cc(C(=O)Nc2cccc(-c3nn[nH]n3)c2)sc1C | -7 | -10 | -3 | 40* | 5 | . | 35* | 8.5*
Cc1ccc2nc(-c3ccc(NC(=O)COCC(=O)O)cc3)sc2c1 | -8 | 4 | 5 | 42* | 8 | . | 34 | 8.3*
COc1ccc(-c2cc(C)nc(SCc3cccc(C(=O)O)c3)n2)cc1 | -1 | 5 | -17 | 47* | 5 | -4 | 49* | 9.7* | dCAG dye DR=>30
COc1ccc(Cn2c(O)c(C=Nc3ccccc3C(=O)O)c3ccccc3c2=O)cc1 | -2 | -8 | -6 | 23 | 2 | . | . | .
Cc1onc(-c2ccccc2Cl)c1C(=O)Nc1ccc(S(=O)(=O)Nc2nccs2)cc1 | 1 | -4 | 5 | 41* | 5 | 17 | 37* | 13*
CC1C(=O)N(Cc2cn(CC3CCCCC3)nn2)CCS(=O)(=O)N1Cc1ccc(-c2ccc(Cl)cc2)cc1 (stereo not given) | 5 | 12 | 2 | . | . | . | . | .
SMILES | NOD2-RIPK2 inh | ABHD5-PLIN5 inh | TLR9-MyD88 block | rCAG binder | PRMT1 FP inh | TLR4-MyD88 BLA | rCAG bind conf | DNA CAG counter | others
CCOC(=O)C1=C(C)N=c2s/c(=C\c3ccc(O)c([N+](=O)[O-])c3)c(=O)n2C1c1ccccc1OC (stereo not given) | 8 | -11 | -2 | 52* | 5 | . | 88* | 64*
Cc1cc(Cl)ccc1OC(C)C(=O)Nc1ccc(C(=O)Nc2ccccc2C(=O)O)cc1 (stereo not given) | -2 | 3 | -13 | 77* | 0 | . | 87* | 62*
O=S(=O)(c1ccc(C(F)(F)F)cc1)N1CCCc2nc(-c3ccc(Br)cc3)ccc21 | . | . | . | 3 | -3 | . | . | .
Cc1csc(NC(=O)Nc2cccc(Cl)c2)n1 | 1 | 0 | -9 | 46* | 2 | -8 | 11 | 16*
Cc1cc(C)c2nc(NNC(=O)c3ccc(S(=O)(=O)N4CCc5ccccc5C4)cc3)sc2c1 | 11 | 30* | 6 | 61* | -7 | 10 | 50* | 26*
COCCN(C(=O)Nc1ccc(OC)cc1)c1nc2ccccc2s1 | 1 | -4 | 8 | 0 | -4 | . | . | .
O=C(O)/C=C\c1cn(-c2ccccc2)nc1-c1cc2ccccc2o1 | 2 | -4 | -2 | 72* | 5 | 1 | 62* | 22*
Cc1cc(O)c2c(c1)C(=O)c1cc(O)cc(O)c1C2=O | -4 | -10 | -4 | 21 | 12 | . | . | .
O=c1ccc2ccc(O[C@@H]3O[C@H](CO[C@@H]4OC[C@](O)(CO)[C@H]4O)[C@@H](O)[C@H](O)[C@H]3O)cc2o1 | 2 | 2 | 0 | 11 | 1 | . | . | .
O=C(O)c1cccc(N2CCCC2)c1 | -17 | 2 | 8 | 7 | 9 | 1 | . | .
O=C1CCc2cc(S(=O)(=O)N3CCN(c4ccccc4Cl)CC3)ccc2N1 | . | . | . | 3 | -3 | . | . | .
COc1ccc(/C=N/NC(=O)c2[nH]c3ccc(Cl)cc3c2-c2ccccc2)c(C(=O)O)c1OC | 20 | -5 | 2 | 64* | -5 | . | 66* | 25*
Cc1ccc(-c2nn(-c3ccccc3)cc2C2CC(c3cccs3)=NN2C(=O)CCC(=O)O)cc1 (stereo not given) | -15 | 2 | 2 | 15 | 2 | -8 | . | .
